# Source: PubChem BioAssay
# The sample as a whole holds a higher share of hits than the screen did.
# RECQ1 helicase – blocks DNA unwinding by human RECQ1 | 240,000 tested, 0.54% active | Potency, µM (doses to about 57.3 µM), actives largely listed as inhibitors | P46063 | RECQ1 DNA unwinding, red fluorescence kinetic read | AID 2549; also: nearly all actives have a fitted effect of over 30% in size
#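 RECQ1T1 50 nM; forked duplex (20 bp + 30-nt ss tails) 200 nM, ATP 2 mM final; pH 8.0, 2 mM MgCl2, 2.5 ug/ml poly(dI-dC); 15 min compound preincubation; discontinuous kinetic read over 2 h at RT.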
# BLM inh – Bloom syndrome helicase (human) inhibition | Potency, µM (top dose mostly 56.1 µM), hits mostly inhibitors | P54132 | 350,000 tested, 0.2% active | recombinant BLM DNA unwinding, fluorescence dequenching; also: nearly all actives have a fitted effect of over 35% in size
# L3MBTL1 block – L3MBTL1 (human) inhibition; AlphaScreen L3MBTL1–H3K9me1 peptide binding; Potency, µM (series often up to 57.1 µM), actives largely listed as inhibitors; 230,000 tested, 0.66% active; also: nearly all actives have a fitted effect of over 60% in size
#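 Read-out is AlphaScreen signal from streptavidin donor and nickel chelate acceptor beads (10 ug/mL final each) bridging L3MBTL1 (50 nM) and biotinylated K9-monomethylated H3(1-15) peptide (75 nM), after 30 min compound exposure at room temperature.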
# GoLoco inh red – RGS12 GoLoco-Gai1 interaction inhibition; Potency, µM (series often up to 61.6 µM), hits mostly inhibitors; 230,000 tested, 0.44% active; P63096; Gai1:RGS12 GoLoco peptide FP, rhodamine, 10 min; active = well fitted inhibition curve with a large enough effect, not every such curve was filed as active; inactive = no such curve, though single readings can be large or run the other way; also: nearly all actives have a fitted effect of over 30% in size
# Target sequence (P63096 whole entry, looked up): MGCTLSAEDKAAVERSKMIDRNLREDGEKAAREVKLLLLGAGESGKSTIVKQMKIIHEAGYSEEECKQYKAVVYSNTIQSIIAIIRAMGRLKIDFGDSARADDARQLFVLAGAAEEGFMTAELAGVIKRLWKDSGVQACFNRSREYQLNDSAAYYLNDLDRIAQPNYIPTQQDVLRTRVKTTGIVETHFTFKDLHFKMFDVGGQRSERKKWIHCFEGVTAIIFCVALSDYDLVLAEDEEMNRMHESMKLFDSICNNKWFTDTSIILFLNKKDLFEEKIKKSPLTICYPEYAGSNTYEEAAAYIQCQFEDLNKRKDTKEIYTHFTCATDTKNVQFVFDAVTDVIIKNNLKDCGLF
# APEX1 inh – inhibitors of human APE1 endonuclease. recombinant APE1, TAMRA/BHQ-2 abasic DNA cleavage fluorescence. Potency, µM (highest dose often 65.8 µM), most hits filed as inhibitors. 350,000 tested, 0.35% active. AID 2517; also: nearly all actives have a fitted effect of over 55% in size
# Target sequence (P27695 whole entry, looked up): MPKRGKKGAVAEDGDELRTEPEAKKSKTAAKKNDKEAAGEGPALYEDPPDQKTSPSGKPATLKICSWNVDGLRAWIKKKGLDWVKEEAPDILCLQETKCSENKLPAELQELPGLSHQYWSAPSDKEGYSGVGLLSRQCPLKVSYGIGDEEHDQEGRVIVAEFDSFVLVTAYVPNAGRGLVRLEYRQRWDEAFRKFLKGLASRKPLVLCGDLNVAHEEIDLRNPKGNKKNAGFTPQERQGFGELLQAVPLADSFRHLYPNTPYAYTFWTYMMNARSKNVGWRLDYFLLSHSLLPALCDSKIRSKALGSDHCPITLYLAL
#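 Activity was derived from the fluorescence gain between first and third kinetic reads (60 s intervals, ex 525/em 598 nm) after 50 nM THF-abasic TAMRA/BHQ-2 duplex was added to 0.75 nM APE1 preincubated 15 min with compound.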
# JMJD2E inh – blocks human JMJD2E demethylase activity. B2RXH2. JMJD2E catalytic domain, FDH-coupled NADH fluorescence (FDH is formaldehyde dehydrogenase). Potency, µM (series often up to 57.1 µM), hits mostly inhibitors. 230,000 tested, 1.6% active. AID 2147; active = well fitted inhibition curve with a large enough effect, not every such curve was filed as active; inconclusive = small, poorly fitted or top-dose-only effect, or another doubt; inactive = no such curve, though single readings can be large or run the other way; also: nearly all actives have a fitted effect of over 50% in size
# Numbers stand for hits; 0 = inactive; ? = inconclusive; - = no result shown; ! = repeats disagree; [ ] = another dose, or the depositor's remark. Unless noted, calls follow the shape of the dose curve; as a rule, active = well fitted curve in the direction sought with a large enough effect; inconclusive = small, poorly fitted or top-dose-only effect, or another doubt; inactive = no such curve, though single readings can be large; an effect the other way counts as inactive or inconclusive.
SMILES,RECQ1 helicase,BLM inh,L3MBTL1 block,GoLoco inh red,APEX1 inh,JMJD2E inh
C#CCSc1nc2sc3c(c2c(=O)n1C)CCC3,-,0,-,-,9.47µM,-
C[C@H]1Cc2c(-c3ccccc3)nc3c(c2CO1)CN(C(=O)c1ccco1)CC3,0[11.5 µM],0[12.4 µM],-,0[14.2 µM],0[12.4 µM],0[11.4 µM]
O=C(Nc1cccc([N+](=O)[O-])c1)c1cc2ccccc2cc1O,0,0,?,0,28µM,0
CC1C(=NO)C(C)C(c2ccc(N(C)C)cc2)NC1c1ccc(N(C)C)cc1 (stereo not drawn),0,0,25µM,0,0,?
Cc1cc(C)cc(-n2cccc2/C=C2/C(=N)N3C(=NC2=O)SN=C3S(C)(=O)=O)c1,31.6µM,31.6µM,-,0,?,0
CN(C)c1ccc(/C=C/C(=O)c2cc(Cl)ccc2O)cc1,0,0,32µM,0,0,0
COc1cnc(-c2ccccn2)nc1NC(C)C,0,0,1µM,0,0,0
COc1ccc(NC(=O)CC(NCc2ccccn2)C(=O)O)cc1 (stereo not drawn),0,0,14.1µM,0,0,0
O=[N+]([O-])O[C@@H]1CO[C@H]2[C@@H]1OC[C@@H]2O,-,-,-,-,0,-
C/C(=N\Nc1nc2ccccc2[nH]1)c1ccc(C)o1,0,0,0,0,0,0
Cc1ccc(NC(=O)C2CCN(S(=O)(=O)c3cccc4nonc34)CC2)cc1C,-,0,-,-,-,-
CC(C)NC(=O)c1cc2c(-c3ccc(Cl)cc3)nn(C)c2s1,0,0,0,0,0,8.91µM
COc1ccc(C(=O)NCCn2cc(SCc3c(F)cccc3Cl)c3ccccc32)cc1,-,0,-,-,-,-
CN(C(=O)Nc1cn(C)c(=O)c2ccccc12)c1ccccc1,-,0,-,-,-,-
O=C(CSc1n[nH]c(=O)[nH]c1=O)Nc1cccc(S(=O)(=O)N2CCOCC2)c1,0,0,0,0,0,0
Nc1ccc(S(N)(=O)=O)cc1N,0,0,-,0,0,7.9µM
CC(C)=CCC/C(C)=C/CO/N=C1/C[C@@H](O)[C@@H](O)[C@@H]2[C@@H]3C(=O)N(Cc4ccc5c(c4)OCO5)C(=O)[C@H]3CC[C@H]12,0[11.5 µM],0[12.4 µM],-,-,?,-
c1cnc2ccc3ncccc3c2c1,0,0,0,0,0,18µM
COc1ccc(OCC(=O)NCc2ccc3c(c2)CCN3C(=O)c2cccc(C)c2)cc1,-,0,-,-,-,-
CC[n+]1ccc(C[n+]2ccccc2)c2ccccc21,0,0,?,18µM,0,?
CC1(C)c2ccccc2N(CC(N)=O)C12C=Cc1ccccc1O2 (stereo not drawn),0,0,0,0,0,0
CC1=c2c(oc3cc(O)c(Nc4c(C)cc(O)cc4O)c(C)c23)=CC(=O)C1=Nc1c(C)cc(O)cc1O,-,-,-,3.2µM,-,-
N#CC1=C(N)NC(=S)C(C(N)=O)C1c1ccc([N+](=O)[O-])cc1 (stereo not drawn),0,0,0,0,0,?
Cn1c(=O)n(CCCc2ccccc2)c(=O)c2c1nc1n2CCN1c1ccccc1,-,0,-,-,-,-
O=C(NC1CCCCC1)c1cc(Nc2cccc(C(F)(F)F)c2)nc2ccccc12,-,0,-,-,-,-
SMILES,RECQ1 helicase,BLM inh,L3MBTL1 block,GoLoco inh red,APEX1 inh,JMJD2E inh
Cc1noc(C)c1C(=O)N1CCC2(CCCN(c3ncccn3)C2)CC1,0,0,-,0,0,-
COC(=O)N1[C@H](C)C=C[C@]1(Cc1ccccc1)C(=O)NCc1ccc(N(C)C)cc1,0,0,-,0,0,18µM
C[N+]1(CC2COC3(CCCCC3)O2)CCCCC1 (stereo not drawn),0,0,-,8.91µM,0,0
COc1ccc(CNC(=O)C2CCCN(S(=O)(=O)c3ccc4c(ccn4C)c3)C2)c(OC)c1 (stereo not drawn),-,0,-,-,-,-
CCNc1nc(NCC)nc(N/N=C/c2ccc(O)c(O)c2)n1,0,0,0,0,0,18µM
Cc1ccc(NS(=O)(=O)c2cc([N+](=O)[O-])ccc2NNC(=S)Nc2cc(C)ccc2C)c(C)c1,0,0,?,0,0,0
O=C(Cc1ccccc1)NNc1ccc2ccccc2c1,0,0,0,0,0,25.1µM
CC(C)=CCNc1ncnc2c1c(C#N)cn2[C@H]1O[C@@H](CO)[C@@H](O)[C@@H]1O,-,-,-,0[14.2 µM],-,-
Cc1cnc(CNc2ncncc2-c2c(C)noc2C)cn1,0,0,-,0,0,-
O=C(O)C(c1ccccc1)N1C(=O)/C(=C\c2ccc(-c3ccc(Br)cc3)o2)SC1=S (stereo not drawn),-,32µM,-,-,?,-
O=C(N/N=C/c1cccc2cccnc12)c1ccccc1O,0,0,6.3µM,0,0,?
CCCCC[C@H](O)/C=C/[C@H]1OC(O)C[C@H](O)[C@@H]1C/C=C\CC(=O)O (stereo partly drawn),0,0,-,0,0,0
COc1ccc(/C=C\C(=O)NCC(=O)N/N=C/c2ccc(O)cc2O)cc1,0,0,?,0,0,7.1µM
C=CCn1c(N)c(C(=O)NCC2CCCO2)c2nc3ccccc3nc21 (stereo not drawn),0,5.62µM,?,-,0,0
O=C1CCC/C(=N\NC(=O)c2ccc(CSc3cccc4cccnc34)cc2)C1,28µM,0,?,0,0,?
COC(=O)CCCC1=CC2=CC(=O)C(C)(OC(=O)c3cccs3)C(=O)C2=CN1C1CCCCC1 (stereo not drawn),0[11.5 µM],0[12.4 µM],-,0[14.2 µM],0[12.4 µM],?
CN1CCN(C(=O)C(=O)Nc2c3c(nn2-c2ccc(F)cc2)CSC3)CC1,-,0,-,-,-,-
NC(=O)N/N=C/c1c(O)ccc2oc3c(c12)CCCC3,0,0,-,0,0,28.2µM
Cc1[nH]c(=O)[nH]c1C(=O)CCCCC(=O)O,0,0,0.35µM,0,0,0
O=C(CN1CCN(Cc2ccccc2)CC1)N/N=C\C=C/c1ccco1,0,0,0,0,0,?
Oc1cccc(Nc2cc(-c3ccccc3)ncn2)c1,-,0,-,-,-,-
O=c1cc(-c2ccccc2)oc2cc(O)c(O)cc12,0,0,-,0,?,28.2µM
COc1cccc(/C=N/NC(=O)CNC(=O)COc2cccc(C)c2)c1O,0,0,0,0,0,2.8µM
COCCn1c(C)cc(/C=C2/NC(=O)N(c3cccc(Cl)c3)C2=O)c1C,0,0,0,0,0,?
CCOc1ccc(NC(=O)c2ccc(F)c(S(=O)(=O)N(CC)Cc3ccccc3)c2)cc1,-,0,-,-,-,-
SMILES,RECQ1 helicase,BLM inh,L3MBTL1 block,GoLoco inh red,APEX1 inh,JMJD2E inh
Cc1ccc(OCC(=O)Nc2nnc(SCc3cc(=O)n4cc(C)ccc4n3)s2)cc1,-,0,-,-,-,-
Cc1ccc(NCN2C(=O)C3C4C=CC(C4)C3C2=O)cc1 (stereo not drawn),0,0,0,0,0,0
CCCCC1=CC2=CC(=O)C(C)(OC(=O)CC)C(=O)C2=CN1CCCCO (stereo not drawn),0[11.5 µM],0[12.4 µM],-,0[14.2 µM],0[12.4 µM],13µM!
O=C1C=C(O)c2cccc3cccc1c23,-,0,0[2.29 µM],-,0,-
Oc1ccccc1/C=N/NC(=S)NC1CC2C=CC1C2 (stereo not drawn),0,0,?,0,0,25.1µM
Oc1ccc(NCc2cccc(OCc3ccccc3)c2)cc1,0,?,?,0,0,4.5µM
COc1ccccc1N1CCN(/N=C/c2ccc(O)c(O)c2)CC1,0,0,0,0,0,28µM
